Pf growth 48h = inhibits P. falciparum growth in the first generation, 48 h. 310,000 compounds, 5.9% hits. P. falciparum luciferase growth in erythrocytes, 48 h. Potency, µM (highest dose often 28.7 µM), without a hit: at the top dose activity change, negative = inhibition, most hits filed as inhibitors; note: potency is the fitted concentration of half-maximal effect; % is set by controls: 0 for no effect and ±100 for the full control effect
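First compound was added to culture medium, then infected red cells at 0.1% parasitemia and 2% hematocrit (final). After incubation at 37 C under 5% CO2, luciferase detection reagent was dispensed and light output recorded.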
MARV entry inh = Marburg virus entry inhibition. Marburg virus pseudotyped entry inhibition, cell reporter. Potency, µM (doses to about 37.8 µM), for the others: at the highest dose activity change, negative = inhibition, most hits filed as inhibitors. 300,000 compounds, 1.8% hits. AID 540276; calls by dose curve; tested in HEK293 cells; note: potency is the fitted concentration of half-maximal effect; % is set by controls: 0 for no effect and ±100 for the full control effect
CHX counter = affects cycloheximide protein synthesis inhibition readout, counter-screen; 300,000 compounds, 12% hits; cell reporter, cycloheximide protein synthesis inhibition counterscreen; max response, %; in the data active = max response mostly above about 13%, no sharp cut-off; inactive = mostly below about 14%; note: read at 38.3 µM for the half of the compounds with a filed dose; 0% is about no effect
Pf growth 96h = P. falciparum growth inhibition at 96 hours. P. falciparum luciferase reporter growth, 96 h. Potency, µM (titrated, usually from 28.7 µM), without a hit: at the top dose activity change, negative = inhibition, actives largely listed as inhibitors. 320,000 compounds, 6.9% hits. AID 504834; note: potency is the fitted concentration of half-maximal effect; % is set by controls: 0 for no effect and ±100 for the full control effect
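Cell-based qHTS: luciferase-tagged P. falciparum in erythrocytes (2% hematocrit, 0.05% parasitemia final) incubated with compounds for 96 hours, 37 C, 5% CO2; luciferase detection reagent then added and luminescence measured.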
Shiga toxin inh = inhibitors of Shiga toxin in Vero cells. inhibition, % at 38.7 µM. Vero cells, Shiga toxin protein synthesis inhibition reporter. 290,000 compounds, 9.2% hits. AID 2315; in the data active = inhibition mostly above about 28%, no sharp cut-off; inactive = mostly below about 43%; note: 0% is about no effect
Lassa entry inh = blocks Lassa virus binding to or entry into cells; Lassa virus pseudotype entry inhibition, cell reporter; Potency, µM (top dose mostly 37.9 µM), without a hit: at the top dose activity change, negative = inhibition, usual class: inhibitors; 300,000 compounds, 1.2% hits; AID 540256; calls by dose curve; tested in HEK293 cells; note: potency is the fitted concentration of half-maximal effect; % is set by controls: 0 for no effect and ±100 for the full control effect; nearly all actives have a fitted effect of over 50% in size
* marks the source's active call; other numbers are inactive results; [ ] = remark or other dose. Only some compounds are listed: those with a hit (about 19% of all), similar ones and a draw of the others. Unless noted, calls come from the whole dose curve; as a rule, active = well fitted inhibition curve with a large enough effect; inconclusive = small, poorly fitted or top-dose-only effect, or another doubt; inactive = no such curve, though single readings can be large or run the other way.

Screening Cc1ccc(-n2ncc3c(SCc4ccccn4)ncnc32)c(C)c1 returned Pf growth 48h inconclusive, MARV entry inh inconclusive, CHX counter 44*, Pf growth 96h inconclusive, Shiga toxin inh 110* and Lassa entry inh 0.56µM*.
`Cc1nc(SCC(=O)N2c3ccccc3NC(=O)CC2C)c2c(C)c(C)sc2n1` (stereo not drawn) gave Pf growth 48h inconclusive, MARV entry inh -19%, Pf growth 96h 13µM* and Lassa entry inh inconclusive.
Screening Cc1cnc(NC(=O)Cc2ccc(Br)cc2)s1 returned Pf growth 48h 4%, MARV entry inh 1%[46.1 µM], CHX counter 2, Pf growth 96h inconclusive, Shiga toxin inh 2 and Lassa entry inh -1%[46.1 µM].
c1ccc(-c2ccccc2OCCCCN2CCCCCC2)cc1 was read as Pf growth 48h inconclusive, CHX counter -1, Pf growth 96h -3% and Shiga toxin inh -14.
For C=CCn1c(C)nc2c(cnn2-c2ccccc2)c1=O the results were Pf growth 48h 0%, MARV entry inh -2%[46.1 µM], CHX counter 14*, Pf growth 96h -23%, Shiga toxin inh 19 and Lassa entry inh 13%[46.1 µM].
O=C(CSCc1ccc(Cl)cc1)Nc1ccccc1O was read as Pf growth 48h 0%, MARV entry inh -2%[46.1 µM], CHX counter 13, Pf growth 96h 153%, Shiga toxin inh 21 and Lassa entry inh inconclusive.
Cc1c(CC(=O)N[C@@H](C)C(=O)O)c(=O)oc2cc3c(cc12)CCC(C)(C)O3 was read as Pf growth 48h 34%, CHX counter -1, Pf growth 96h 36% and Shiga toxin inh -6.
Screening Cc1ccc(N=C2NC(=O)c3cc([N+](=O)[O-])ccc32)cc1 returned Pf growth 48h -5%, MARV entry inh inconclusive, CHX counter 5, Pf growth 96h 4.1µM*, Shiga toxin inh 26 and Lassa entry inh -3%.
Screening COc1ccc(OC)c2sc(N(CCCN(C)C)C(=O)CCS(=O)(=O)c3ccccc3)nc12 returned Pf growth 48h inconclusive, MARV entry inh inconclusive, Pf growth 96h 20% and Lassa entry inh -25%.
For O=[N+]([O-])c1ccc(N/N=C/c2sc(N3CCOCC3)nc2-c2ccccc2)c(S(=O)(=O)Nc2ccc(Cl)cc2)c1 the results were Pf growth 48h inconclusive, CHX counter -3, Pf growth 96h inconclusive and Shiga toxin inh -5.
Screening CC(C)NC(=S)N/N=C/c1c[nH]c2ccccc12 returned Pf growth 48h inconclusive, MARV entry inh -4%, CHX counter 18*, Pf growth 96h 27%, Shiga toxin inh 29* and Lassa entry inh -13%.
For O=S(=O)(c1ccc(-c2ccccc2)cc1)N1CCCCC1 the results were Pf growth 48h -1%, MARV entry inh 5%, CHX counter -2, Pf growth 96h -18%, Shiga toxin inh 4 and Lassa entry inh -14%.
For COc1cc2nc(N3CCN(C(=O)C4COc5ccccc5O4)CC3)nc(N)c2cc1OC (stereo not drawn) the results were Pf growth 48h 4.7µM*, MARV entry inh 12µM*, CHX counter -3, Pf growth 96h 3.7µM*, Shiga toxin inh -13 and Lassa entry inh inconclusive.
Cc1cc(O)c(C2(C(F)(F)F)NCCNC2=O)cc1C (stereo not drawn) was read as Pf growth 48h 31%, MARV entry inh -12%, CHX counter -1, Pf growth 96h inconclusive, Shiga toxin inh 19 and Lassa entry inh 10%.
Screening COc1ccc(Cc2[nH]n3c(=O)cc(C(C)C)nc3c2-c2ccccc2)cc1 returned Pf growth 48h inconclusive, MARV entry inh 13µM*, CHX counter -4, Pf growth 96h 104%, Shiga toxin inh -17 and Lassa entry inh inconclusive.
CN1CCN(CC(=O)Nc2ccc(OCc3ccccc3)cc2)CC1 was read as MARV entry inh -1%, CHX counter 36*, Pf growth 96h 38% and Shiga toxin inh 64.
For O=C(COn1nnc2ccc(Cl)cc21)NC1CCS(=O)(=O)C1 (stereo not drawn) the results were Pf growth 48h -2%, MARV entry inh inconclusive, Pf growth 96h -12% and Lassa entry inh 15%.
Cc1ccc(CC(=O)Nc2nc3c(s2)CCCC3)cc1 was read as Pf growth 48h 49%, MARV entry inh inconclusive, CHX counter 26, Shiga toxin inh 46 and Lassa entry inh inconclusive.
Screening O=C(N/N=C/c1ccccc1F)c1ccccc1OCc1ccccc1 returned Pf growth 48h inconclusive, MARV entry inh -6%[46.1 µM], CHX counter 20*, Pf growth 96h 10%, Shiga toxin inh 75* and Lassa entry inh -1%[46.1 µM].
CCCc1cc(=O)[nH]c(Nc2ccc3c(c2)OCCO3)n1 was read as Pf growth 48h 34%, MARV entry inh -1%, CHX counter 36*, Pf growth 96h inconclusive, Shiga toxin inh 42* and Lassa entry inh 0%.
`Cc1ccc(NC(=O)C2=C(O)CCn3c2nc2ccccc23)cc1` gave MARV entry inh 4%, CHX counter 22*, Pf growth 96h inconclusive, Shiga toxin inh 37 and Lassa entry inh 2%.
`CCOc1ccc(S(=O)(=O)Nc2ccc3c(c2)OCO3)c2cccnc12` gave Pf growth 48h inconclusive, MARV entry inh -2%[46.1 µM], CHX counter 23*, Pf growth 96h inconclusive, Shiga toxin inh 19 and Lassa entry inh -2%.
Screening CCOC(=O)c1cnn2c(C(F)(F)F)cc(-c3ccccc3)nc12 returned Pf growth 48h 5%, MARV entry inh inconclusive, CHX counter -4, Pf growth 96h -6%, Shiga toxin inh -4 and Lassa entry inh 0%.
`Nn1cnnc1N/N=C/c1ccccc1C(F)(F)F` gave Pf growth 48h inconclusive, CHX counter 5, Pf growth 96h inconclusive and Shiga toxin inh 4.
`CC(=O)Nc1ccc(OCC=C(Cl)Cl)cc1` gave Pf growth 48h -24%, MARV entry inh 12%, CHX counter 11*, Pf growth 96h 2%, Shiga toxin inh 25* and Lassa entry inh 8%.
For CC(=O)c1c(C)n(CCO)c2ccc(O)cc12 the results were Pf growth 48h 11%, MARV entry inh -1%, CHX counter -2, Shiga toxin inh -2 and Lassa entry inh 7%.
CC(C)NC(=O)c1cnc(Sc2ncc(C(F)(F)F)cc2Cl)n1C was read as MARV entry inh inconclusive, CHX counter -4, Pf growth 96h -12%, Shiga toxin inh -8 and Lassa entry inh -15%.
Screening O=C(Cc1noc2ccccc12)Nc1ccc(Cl)cc1 returned Pf growth 48h 40%, MARV entry inh inconclusive, CHX counter 35*, Pf growth 96h 35%, Shiga toxin inh 22 and Lassa entry inh 5%.
Screening COC(=O)c1sccc1NC(=O)c1ccccc1C(=O)O returned MARV entry inh 8%[46.1 µM] and Lassa entry inh -1%.
For O=C(NCc1ccccc1)c1ccc2c(c1)OCCO2 the results were Pf growth 48h 57%, MARV entry inh 14%, CHX counter 23*, Pf growth 96h 36%, Shiga toxin inh 26 and Lassa entry inh 13%.

Screens: PubChem BioAssay, National Center for Advancing Translational Sciences (NCATS)
